Screening data from PubChem BioAssay.
In the library only some 3.1% were active in any assay of this set; here they are far more common.
FGF22 binding = binders of human FGF22 protein, primary screen, FGF22 synaptogenesis inhibitor project, biophysical, thermal shift, single point; Fibroblast growth factor 22 (Homo sapiens), Q9HCT0; recombinant FGF22 thermal shift, SYPRO orange fluorescence; percent of sucrose octasulfate shift, DMSO zero; activity (Tm shift, normalised), % at 9.99 µM; hit rate 1.5% among 340,000; AID 651658, 2012;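 active = mean Tm shift, scaled 0 neutral to 100 positive control, at about 1.3% or above, every replicate too, limit read from the data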
CASP6 VEID inh = human caspase-6 inhibitors, primary screen, biochemical, VEID-R110 fluorescence, single point, set 2; purified caspase-6, Z-VEID-R110 cleavage fluorescence; inhibition, % at 12.5 µM; hit rate 0.53% among 350,000; P55212;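 active = mean inhibition across replicates at least about 35%, with every replicate also reaching that limit, limit read from the data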;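 note: 0% = median of neutral control wells and 100% = no fluorescence left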
Target sequence (P55212 24-179 limits assumed): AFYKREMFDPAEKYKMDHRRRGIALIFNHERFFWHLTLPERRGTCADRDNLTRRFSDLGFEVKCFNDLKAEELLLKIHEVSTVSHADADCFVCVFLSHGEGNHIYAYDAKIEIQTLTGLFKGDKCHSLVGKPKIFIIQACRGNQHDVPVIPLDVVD
Target sequence (P55212 194-293 limits assumed): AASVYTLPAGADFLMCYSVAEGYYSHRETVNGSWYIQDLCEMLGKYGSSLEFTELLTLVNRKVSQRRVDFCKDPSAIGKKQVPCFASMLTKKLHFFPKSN
SIRT5 block = SIRT5 desuccinylase inhibitors, primary screen, biochemical, fluorescence imaging, single point, set 5; NAD-dependent protein deacylase sirtuin-5, mitochondrial (Homo sapiens), Q9NXA8; Purified SirT5, succinyl-peptide AMC, trypsin-coupled fluorescence; inhibition, % at 15 µM; hit rate 1.1% among 330,000; in the data active = inhibition above about 15%
ERAP1 HTS inh = human ERAP1 aminopeptidase inhibitors, primary screen, biochemical, single point, plate reader. Endoplasmic reticulum aminopeptidase 1 (Homo sapiens), Q9NZ08. recombinant ERAP1, Leu-AMC fluorescence, 60 min. hit rate 0.15% among 340,000. inhibition, % at 10.7 µM;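 active = mean replicate inhibition of at least 30%, or all replicates individually reaching that 30% level; inactive = mean below 30% and not every replicate reaching it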;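 note: 0% = neutral control wells and 100% = L-leucinethiol positive control wells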
* marks the source's active call; other numbers are inactive results; / = no result given.

SMILES | FGF22 binding | CASP6 VEID inh | SIRT5 block | ERAP1 HTS inh
Cc1ccc(Nc2nc3ccccc3s2)cc1 | 1.5* | 1 | -2 | -2
O=C(/C=C/c1ccc([N+](=O)[O-])cc1)OCc1cnc(-c2ccccc2)o1 | 44* | -2 | -6 | 1
CCC(=O)Nc1ccc2c(c1)OC[C@@H](C)N(C(=O)C1CCC1)C[C@H](C)[C@H](OC)CN(C)C2=O | 0 | 0 | -4 | 3
CCN(CC(=O)Nc1c(F)cccc1F)C(=O)c1ccc2c(c1)NC(=O)C(C)S2 (stereo not given) | 0 | 4 | 27* | 0
C[C@@H]1CN([C@@H](C)CO)C(=O)c2c(c3ccccc3n2C)-c2ccccc2CO[C@@H]1CN(C)Cc1ccc2c(c1)OCO2 | 0 | -1 | 20* | -3
CCOC(=O)[C@H]1[C@H]2COc3ccc(Cl)cc3[C@@H]2N2C(=O)CN(Cc3ccc(C)cc3)C(=O)[C@@]12C | -1 | 40* | -3 | -2
CCC(=O)N1CC2(CCN(Cc3cncnc3)CC2)c2c([nH]c3cc(OC)ccc23)[C@H]1CO | 0 | / | / | -1
CCS(=O)(=O)N1[C@H](CO)[C@H](c2ccc(C3=CCCCC3)cc2)[C@@H]1C#N | 0 | -5 | 5 | 0
CCOc1ccc(OCC)c(S(=O)(=O)n2ccnc2C)c1 | 0 | 3 | -2 | 2
C/C=C/c1ccc([C@H]2[C@@H](CO)N(S(C)(=O)=O)[C@H]2CN(CC)C(C)=O)cc1 | / | -5 | 7 | -2
CCn1cnc2c1c(=O)n(CC(=O)NCc1ccccc1)c(=O)n2Cc1ccccc1 | 0 | / | -1 | -2
Cc1ccc(C(=O)N2CC(=O)Nc3ccc(F)cc3C2c2ccccc2)cc1 (stereo not given) | 0 | 4 | 15* | 2
Cc1ccc(S(=O)(=O)Nc2ccc3c(c2)C(=O)N([C@H](C)CO)C[C@@H](C)[C@H](CN(C)Cc2ccc(C(=O)Nc4ccccc4N)cc2)O3)cc1 | 0 | -2 | 4 | -1
COc1ccccc1-c1nnc(SC(C(=O)c2c[nH]c3ccccc23)c2ccccc2)n1C (stereo not given) | 0 | 3 | -3 | 10
CO[C@H]1CN(C)C(=O)c2cc(NC(=O)C3CCCCC3)ccc2OC[C@@H](C)N(C)C[C@H]1C | 0 | 2 | -3 | 0
CCOC(=O)Cc1nnc(NC(=O)C(CC)Sc2nncn2C)s1 (stereo not given) | 0 | -2 | 0 | -3
O=C(CCl)N1CCN(S(=O)(=O)c2ccc3ccccc3c2)CC1 | 0 | 74* | -1 | 0
CC(=O)Nc1ccc2c(COC(=O)CC3Sc4ccccc4NC3=O)cc(=O)oc2c1 (stereo not given) | 43* | 8 | -3 | 1
Cc1ccc(-c2nc3ccc(Cl)cn3c2Cc2ccsc2)cc1 | 0 | 37* | -4 | -4
O=C(c1cc(-c2ccccc2)nc2ccccc12)N1N=C(C(F)F)CC1(O)C(F)F (stereo not given) | 0 | 4 | 0 | -2
C[C@@H]1CCCCO[C@H](CN(C)C(=O)Nc2ccccc2)[C@H](C)CN([C@@H](C)CO)C(=O)c2cc(NC(=O)c3ccncc3)ccc2O1 | / | -1 | 1 | 0
COC(=O)C(=O)C1CCc2c(Cl)cc(OC)c(OC)c2C1=O (stereo not given) | 0 | 79* | 0 | -5
Cc1cccc(-c2ccc([C@@H]3[C@H]4CN(S(=O)(=O)c5cn(C)cn5)CCCCN4[C@H]3CO)cc2)c1 | 0 | 3 | -2 | 2
O=C(C[C@@H]1C=C[C@@H](NC(=O)CN2CCOCC2)[C@H](CO)O1)NC1CCCCC1 | 0 | 2 | 26* | -1
Cc1noc(C)c1S(=O)(=O)N(C)C[C@@H]1Oc2ccc(NC(=O)C3CC3)cc2CC(=O)N([C@H](C)CO)C[C@@H]1C | 0 | 1 | 1 | 0
O=C(CSc1ncn[nH]1)NC1CCCc2ccccc21 (stereo not given) | 43* | 4 | -2 | -1
Cc1ccc(S(=O)(=O)Nc2ccc3c(c2)C(=O)N([C@@H](C)CO)C[C@H](C)[C@@H](CN(C)Cc2ccc(C(F)(F)F)cc2)OCCCC[C@H](C)O3)cc1 | 0 | 2 | 23* | 0
C1CCN(C2CCN(c3nc4nonc4nc3N3CCSCC3)CC2)C1 | 43* | -2 | -1 | 0
C=CCN(CC=C)C(=S)NC(=O)Cc1cccc2ccccc12 | 43* | 2 | -3 | -5
